PubChem BioAssay (NCI)
The panel holds about 83,000 compounds, 20% with a hit somewhere; the sample as a whole holds those more often.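 Growth was measured after 48 h exposure to one concentration of compound in 96-well plates. Values under 10 count as active.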 A number with no mark means an inactive call. Activity calls are given as the source filed them.

Experiments:
Assay in all cases: NCI-60 one-dose screen, 48 h (100 = growth as untreated, 0 = no growth, -100 = all killed)
Conditions in all cases: 10 µM unless noted
DU-145 prostate = tested on: DU-145 prostate
K-562 leukemia = tested on: K-562 leukemia
MALME-3M melanoma = tested on: MALME-3M melanoma
MDA-MB-231 breast = tested on: MDA-MB-231 breast
RXF 393 renal = tested on: RXF 393 renal
SF-268 CNS = tested on: SF-268 CNS
SF-295 CNS = tested on: SF-295 CNS
SF-539 CNS = tested on: SF-539 CNS
UACC-257 melanoma = tested on: UACC-257 melanoma
M14 melanoma = tested on: M14 melanoma

| SMILES | growth (DU-145 prostate) | growth (K-562 leukemia) | growth (MALME-3M melanoma) | growth (MDA-MB-231 breast) | growth (RXF 393 renal) | growth (SF-268 CNS) | growth (SF-295 CNS) | growth (SF-539 CNS) | growth (UACC-257 melanoma) | growth (M14 melanoma) |
| --- | --- | --- | --- | --- | --- | --- | --- | --- | --- | --- |
| O=c1ccc(N=Nc2ccccc2)ccc1Cl | 93.2% | 0.344% (active) | 55% | -1.83% (active) | 6.49% (active) | 92.5% | 69.6% | 45.8% | 74.6% | 46.6% |
| O=C1c2cccc3cccc(c23)C(=O)N1Nc1nc(N2CCOCC2)nc(N2CCN(c3ccccc3)CC2)n1 | 55% | 18.4% | 21.7% | 56.3% | 30.9% | 53.8% | 20.6% | 50.2% | 71.8% | 19.4% |
| COc1cc(C)c(Cc2cnc(N)nc2N)cc1OC | 120% | 110% | 99.3% | 109% | 123% | 108% | 103% | 98.6% | 111% | 105% |
| O=C(CCCCCCSc1nc(-c2ccccc2)cc(-c2ccccc2)n1)NO | 36.3% | 11.3% | 14.3% | 40.8% | 6.08% (active) | 62.3% | 41.7% | 53.1% | 29% | 31.7% |
| C=C1CC[C@@]2(C#N)[C@H]3[C@H](CC[C@@H]2C)[C@@H](C)C[C@@H](CC(C)(C)C#N)[C@H]13 | 45.4% | 9.97% (active) | 103% | 61.3% | 86.2% | 47% | 14.4% | 43.9% | 71.9% | 20.9% |
| Cc1ccc2c(-c3cc(-c4ccccc4)nc(N)c3C#N)cc(=O)oc2c1 | 107% | 108% | 94.8% | 101% | 110% | 99.1% | 109% | 94.7% | 101% | 108% |
| NCCCNc1nc2ccccc2c2c(=O)c3cc(C(F)(F)F)ccc3sc12 | -0.179% (active) | -21.4% (active) | 87.1% | -35.2% (active) | 55.7% | 47.1% | 71.7% | -20% (active) | 96.1% | -26.9% (active) |
| C=C1C(=O)O[C@H]2[C@H]1CC/C(COC(=O)CCC(=O)NCCOCCOCC(=O)Nc1ccc(OC)c(C(N)=O)c1O)=C\CC[C@@]1(C)O[C@@H]21 | 101% | 86.2% | 92.7% | 95.2% | 67.9% | 95.2% | 97.3% | 88.8% | 77.6% | 93.3% |
| O=C(CCN1C(=O)/C(=C/c2ccc(O)cc2)SC1=S)Nc1ccc(Cl)cc1 | 108% | 89.7% | 89.9% | 86.3% | 108% | 90.9% | 92.9% | 96.1% | 101% | 100% |
| COc1ccc(S(=O)(=O)n2cc(C3OC(c4cc(OC)c(OC)c(OC)c4)=NN3C(C)=O)c3ccccc32)cc1OC (stereo not given) | 145% | 64.4% | 104% | 82.6% | 89.3% | 108% | 93% | 89.1% | 87.9% | 98.1% |
| O=c1n(Cc2ccc3ccccc3c2)ccn1Cc1ccc2ccccc2c1 | 100% | 106% | 91.8% | 91.4% | 96.4% | 84.7% | 94.5% | 87.7% | 101% | 93.3% |
| O=C(Nc1ccc(Br)cc1F)c1cc(Br)ccc1O | 20.9% | 10.3% | -26.4% (active) | -38.1% (active) | -8.01% (active) | 14.5% | -59.7% (active) | 9.41% (active) | -17.2% (active) | 8.04% (active) |
| CSc1nc2ccc(C)cc2cc1/C=N/O | 93% | 94.7% | 108% | 83.5% | 87.3% | 83.1% | 101% | 91.1% | 80.6% | 87.8% |
